Screening data (PubChem BioAssay)
D2 PAM-1: positively modulates the human D2 dopamine receptor allosterically. P14416. HEK293 T-REx D2, calcium flux, EC20 dopamine potentiation. potentiation, % at 10 µM. 340,000 tested, 0.34% active;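 active = potentiation over 3 SD above the plate norm, cut at about 30% in these data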; also: 0% is about no effect
Target sequence (P14416 whole entry, looked up): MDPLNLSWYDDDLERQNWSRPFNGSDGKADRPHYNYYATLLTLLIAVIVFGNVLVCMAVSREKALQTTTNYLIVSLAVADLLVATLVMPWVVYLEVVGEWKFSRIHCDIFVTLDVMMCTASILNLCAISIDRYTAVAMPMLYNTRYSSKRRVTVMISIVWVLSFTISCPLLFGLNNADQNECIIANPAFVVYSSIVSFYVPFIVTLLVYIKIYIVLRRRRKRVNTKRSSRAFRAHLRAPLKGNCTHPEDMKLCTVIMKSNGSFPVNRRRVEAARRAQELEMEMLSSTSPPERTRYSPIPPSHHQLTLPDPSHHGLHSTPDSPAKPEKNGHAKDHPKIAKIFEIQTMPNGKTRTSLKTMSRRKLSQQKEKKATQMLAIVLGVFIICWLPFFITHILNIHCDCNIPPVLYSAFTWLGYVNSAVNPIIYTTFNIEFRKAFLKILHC
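Tetracycline-induced HEK293 T-REx cells force-coupled to calcium signalling expressed D2; compounds were pin-added after a 10 s baseline, read kinetically 180 s, then an EC20 dopamine challenge followed with a further 180 s calcium read.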
D2 ag-1: activates the human D2 dopamine receptor. DiscoveRx PathHunter D2 beta-arrestin, luminescence, 90 min; 100% = 57 uM dopamine signal. activation, % (concentration not given with the values). 360,000 tested, 0.084% active. AID 624465; in the data active = activation above about 40%; inconclusive = between about 15% and that limit
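Agonist mode: compounds alone added to overnight-plated D2 PathHunter cells for 90 min at 37 C, with 57 uM final dopamine (EC100) defining full response. Beta-arrestin recruitment detected by chemiluminescent reagent, read after 1 h at ambient temperature.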
D2 antagonist: antagonists of human D2 dopamine receptor; P14416; HEK293 TREx D2 cells, calcium flux, dopamine EC80; inhibition, % at 10 µM; 340,000 tested, 2% active; in the data active = inhibition above about 30%; inactive = below that, where a call was filed; also: 0% is about no effect
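Dopamine at EC80 is the agonist stimulus; test compounds precede it by 180 s. Calcium flux read kinetically in a force-coupled, inducible HEK293 T-REx D2 cell line.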
D2 ag-2: activates the human D2 dopamine receptor; HEK293 T-REx D2 cells, calcium flux agonist mode; activation, % at 2 µM; 340,000 tested, 0.53% active; AID 485358; P14416;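 active = activation over 3 SD above normal in the single-dose calcium agonist read, cut at about 30% in these data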; also: 0% is about no effect
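In this primary screen, compounds producing a positive calcium signal within 180 s of addition to tetracycline-induced, force-coupled HEK293 Trex D2 cells are flagged; cells are dye-loaded with a no-wash calcium kit beforehand.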
D2 PAM-2: human D2 receptor positive allosteric modulation. DiscoveRx D2 beta-arrestin cells, luminescence, 90 min; 100% = 57 uM dopamine signal. potentiation, % (test concentration not listed). 360,000 tested, 0.23% active. P14416; in the data active = potentiation above about 50%; inconclusive = mostly about 30% to 49%
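PathHunter beta-arrestin assay in DiscoveRx D2 cells. Compounds were added with an EC20 of dopamine (50 nM final) for 90 min at 37 deg C. Luminescence was read 1 h after detection reagent, with 57 uM dopamine as the EC100 control.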
D3 ag: activates human D3 dopamine receptor beta-arrestin recruitment; shares compounds with D2 ag-2; DiscoveRx D3 beta-arrestin cells, luminescence, 90 min; Potency, µM (titrated, usually from 76.9 µM), for inactives: at the top dose activation, actives largely listed as activators; 2,300 tested, 4% active; AID 720506;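 also: potency is read from the fitted curve at half-maximal effect; 100% = dopamine control response; nearly all actives have a fitted effect of over 70% in size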
D2 ag-3: counter-screen for D3 agonists: human D2 dopamine receptor agonism; DiscoveRx PathHunter D2 beta-arrestin, luminescence, 90 min; response scale: percent relative to full dopamine signal; 2,300 tested, 5.9% active; shares compounds with D2 ag-2; AID 720507; Potency, µM (doses to about 76.9 µM), without a hit: top-dose activation, actives largely listed as activators; also: potency is read from the fitted curve at half-maximal effect; % of control where 0% means no effect; nearly all actives have a fitted effect of over 70% in size
* marks the source's active call; other numbers are inactive results; ? = inconclusive; / = no result given. In the library only some 2.4% were active in any assay of this set; here they are far more common. Unless noted, calls follow the shape of the dose curve; as a rule, active = well fitted activation curve with a large enough effect; inconclusive = small, poorly fitted or top-dose-only effect; inactive = flat fitted curve, though single readings scatter.

SMILES	D2 PAM-1	D2 ag-1	D2 antagonist	D2 ag-2	D2 PAM-2	D3 ag	D2 ag-3
O=c1[nH]cnc2sc3c(c12)CN(Cc1ccccc1)CC3	-22.3	?	73.8*	77.9*	18.2	-5.3%	-1.3%
CCOc1ccc(NC(=O)c2c[nH]n3c(=O)cc(C4CCN(C(=O)OC(C)(C)C)CC4)nc23)cc1	-7.2	-2.6	-7.7	9.3	-6.6	10.5%	-5.1%
O=C(NCc1ccccc1)c1ccc(N2CCC3(CC2)CC(c2ccccc2)=NO3)c([N+](=O)[O-])c1	-0.9	0.4	-15.6	0.2	11.0	/	/
CCOC(=O)N1CCC(NC(=O)CCS(=O)(=O)c2ccc3c(c2)CCN3C(=O)CC)CC1	-20.7	?	73.2*	65.7*	4.2	12.0%	?
Cn1c(=O)c(C(=O)COC(=O)c2cc(C(F)(F)F)nc3ccccc23)c(N)n(Cc2ccccc2)c1=O	-0.8	/	5.0	1.1	/	/	/
COC1CCN(Cc2c(C(=O)N3CCN(C4CCCCC4)CC3)nc3ccccn23)CC1	-21.1	-0.5	-7.7	59.3*	-6.6	-0.3%	-6.8%
CCc1nc2ccc(C(=O)N3CCCC(C(N)=O)C3)cn2c1N(C)Cc1ccc(OC)cc1 (stereo not drawn)	/	-3.7	/	/	-0.4	/	/
COc1cc(OC)c2ccc(=O)oc2c1C(CCN1CCN(c2ccccc2)CC1)c1ccc(N(C)C)cc1 (stereo not drawn)	-15.0	2.1	61.6*	53.0*	-20.3	1.1%	11.8%
COc1cccc(OCC(O)CN2CCN(c3ncccn3)CC2)c1 (stereo not drawn)	-17.1	?	69.1*	77.6*	3.2	14.6%	?
OC(COc1ccc2c(c1)OCO2)CN1CCN(c2ccc(F)cc2)CC1 (stereo not drawn)	-33.8	0.9	75.8*	29.6	-5.6	5.1%	-0.8%
C/C(=N\NC(=S)Nc1cccc(C)c1)c1ccco1	-6.8	5.5	67.2*	70.0*	-10.1	-1.5%	-4.9%
COc1ccc(NC(=O)C(C)N2CCN(C)CC2)cc1 (stereo not drawn)	-29.4	-1.6	-20.8	79.1*	3.5	-2.5%	-2.0%
c1ccc(SCCN2CCN(c3ccccc3)CC2)cc1	-20.3	4.6	60.1*	22.6	-35.4	-9.1%	9.8%
COc1cccc(OCC(O)CN2CCN(c3ccccc3)CC2)c1 (stereo not drawn)	-24.4	?	82.8*	79.0*	-0.1	?	?
Cc1ccccc1OCC(=O)NCC(=O)N/N=C/c1cccc([N+](=O)[O-])c1	-2.1	/	-8.2	1.0	/	/	/
COc1ccc(N2CCN(Cc3cc4c(cc3O)CCC4)CC2)cc1	-0.1	0.5	29.8	-0.2	-13.6	/	/
Cc1nn(-c2ccccc2)c(Cl)c1C(=O)NCC1CCCO1 (stereo not drawn)	6.8	-5.9	-16.7	0.3	-9.2	/	/
CN(C)c1ccc(C(CNC(=O)c2cccc(C(F)(F)F)c2)N2CCCC2)cc1 (stereo not drawn)	-23.9	/	/	0.3	/	/	/
O=C(NCCN1CCN(c2ccccc2)CC1)C1CCN(S(=O)(=O)N2CCOCC2)CC1	-24.2	?	60.6*	84.0*	6.1	?	?
Cc1cccc(C)c1NC(=S)NCCc1ccc(O)c(O)c1	-19.6	4.8	67.3*	57.5*	7.2	-8.5%	?
C/C(=N\NC(=O)c1nnn(-c2nonc2N)c1-c1cccs1)c1ccc(C)cc1	7.0	-8.8	11.4	8.1	0.6	/	/
O=C(NC1CCCC1)c1ccc(CS(=O)(=O)Cc2ccccc2F)o1	-8.7	2.2	-5.6	0.2	-5.9	/	/
Cc1nc(-c2ccc(S(=O)(=O)N(Cc3ccccc3)C(C)C)cc2)co1	7.8	/	/	-0.7	/	/	/
CC(NCc1ccccc1)C1COc2ccccc2O1 (stereo not drawn)	-18.9	4.1	29.0	37.7*	-21.0	11.3%	4.1%
O=C(Nc1cccnc1)C1CCN(S(=O)(=O)c2ccc(Cl)cc2)CC1	7.3	-6.2	-7.6	0.4	-3.1	/	/
SMILES	D2 PAM-1	D2 ag-1	D2 antagonist	D2 ag-2	D2 PAM-2	D3 ag	D2 ag-3
O=C(c1ccco1)N1CCN(C/C=C/c2ccccc2)CC1	-27.7	40.7*	1.5	89.5*	?	?	?
O=C(NN=C1CCCC1)c1cc(-c2ccccc2)n[nH]1	4.9	-0.9	/	/	0.2	/	/
N#CC1=C(N)Oc2ccccc2C12C(=O)Nc1n[nH]c(-c3ccccc3)c12 (stereo not drawn)	1.5	8.1	-2.2	-0.7	22.4	/	/
COc1cc(C(O)c2nc(-c3ccc(C)c(C)c3)cs2)ccc1F (stereo not drawn)	/	4.7	/	/	-1.5	/	/
Cc1cccc(NC(=O)CSc2nc(-c3cccc(C)c3)nc3c2Cc2c(CO)cnc(C)c2O3)c1	-2.3	/	/	-0.5	/	/	/
Cc1ccc(-c2nc(CN3CCCCC3CCN3CCCC3=O)c(C)o2)o1 (stereo not drawn)	/	-20.0	/	/	-15.7	/	/
COC(=O)c1cc(CN2CCN(c3ccccc3)CC2)ccc1O	-4.9	5.7	15.8	5.7	-60.2	3.1%	8.2%
COc1ccc(NC(=O)NNC(=O)COc2ccc([N+](=O)[O-])c(C)c2)cc1OC	-16.1	-1.8	/	/	-8.5	/	/
CC(Nc1c[nH]c(=O)[nH]c1=O)c1ccccc1 (stereo not drawn)	4.0	-0.4	69.1*	1.1	-5.8	-0.2%	0.4%
COc1ccccc1C(=O)NC(CCSC)C(=O)OCC(=O)N1CCCC1=O (stereo not drawn)	-8.3	-1.9	-21.3	-0.7	-4.6	-3.1%	-0.6%
Cn1c(=O)c(C(=O)CN2CCOCC2)c(N)n(Cc2ccccc2)c1=O	-2.5	-4.2	9.9	-0.3	-15.7	/	/
Cc1ccsc1C(=O)NNC(=O)c1ccncc1	-1.8	-2.2	6.4	0.2	-26.2	-0.5%	-4.1%
Cc1ccc(-n2nc(C)c(C(=O)Nc3cccc(C(=O)NC4CC4)c3)n2)c(C)c1	4.6	7.2	-13.6	-0.4	-1.2	/	/
CC1(C)C2CCC(C2)C1(C)NC(=O)CNCc1cccs1 (stereo not drawn)	-11.2	12.0	28.2	23.9	5.0	-7.5%	27.5%
COc1ccc(OCCCCn2c(-c3ccc(Cl)cc3)nc3ccccc3c2=O)cc1	-6.0	/	/	2.3	/	/	/
COc1cccc(CN2CCN(C3CCN(c4cccc(C)c4C)CC3)CC2CCO)c1 (stereo not drawn)	-9.3	?	73.0*	70.8*	14.9	?	?
Fc1ccccc1N1CCN(CC2CC3C=CC2C3)CC1 (stereo not drawn)	-15.2	?	73.9*	78.6*	-6.9	?	?
C[C@@H](C(=O)NC1CCN(Cc2ccccc2)CC1)N1C(=O)N2CCc3c([nH]c4ccccc34)[C@@]2(C)C1=O	-17.4	-4.4	-22.7	0.4	-85.7	/	/
CCOC(=O)c1ccc(N2CN(CCc3ccccc3)CNC2=S)cc1	7.0	-2.1	-14.6	6.8	-8.6	-5.3%	-4.1%
